# NPC1 promoter act = qHTS Assay for NPC1 Promoter Activators. Huh7 NPC1 promoter luciferase reporter, 24 h. Potency, µM (titrated, usually from 9.22 µM), actives largely listed as activators. hit rate 2.4% among 320,000; further: nearly all actives have a fitted effect of over 60% in size
#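 Compounds in DMSO were transferred onto Huh7 NPC1-luciferase reporter cells pre-incubated 2 h; after 24 h at 37 °C, Amplite reagent was dispensed and luminescence recorded 10 min later.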
# Rab9 promoter act = qHTS Assay for Rab9 Promoter Activators; Huh7 Rab9 promoter-luciferase reporter, luminescence, 24 h; Potency, µM (titrated, usually from 9.22 µM), hits mostly activators; hit rate 2.8% among 320,000; further: nearly all actives have a fitted effect of over 60% in size
#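 Huh7 cells stably carrying Rab9 promoter–luciferase reporter, plated 1500 cells/well, compound added after 2 h and incubated 24 h at 37 °C; luciferase luminescence then read after 10 min with detection reagent.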
# FLuc counter = qHTS profiling assay for firefly luciferase inhibitor/activator using purifed enzyme and Km concentrations of substrates (counterscreen for miR-21 project); purified FLuc, Km substrates, luminescence inhibition; Potency, µM (titrated, usually from 57.5 µM), most hits filed as inhibitors; hit rate 6.9% among 360,000; AID 588342, 2011; further: nearly all actives have a fitted effect of over 55% in size
# Target sequence (P08659 whole entry, looked up): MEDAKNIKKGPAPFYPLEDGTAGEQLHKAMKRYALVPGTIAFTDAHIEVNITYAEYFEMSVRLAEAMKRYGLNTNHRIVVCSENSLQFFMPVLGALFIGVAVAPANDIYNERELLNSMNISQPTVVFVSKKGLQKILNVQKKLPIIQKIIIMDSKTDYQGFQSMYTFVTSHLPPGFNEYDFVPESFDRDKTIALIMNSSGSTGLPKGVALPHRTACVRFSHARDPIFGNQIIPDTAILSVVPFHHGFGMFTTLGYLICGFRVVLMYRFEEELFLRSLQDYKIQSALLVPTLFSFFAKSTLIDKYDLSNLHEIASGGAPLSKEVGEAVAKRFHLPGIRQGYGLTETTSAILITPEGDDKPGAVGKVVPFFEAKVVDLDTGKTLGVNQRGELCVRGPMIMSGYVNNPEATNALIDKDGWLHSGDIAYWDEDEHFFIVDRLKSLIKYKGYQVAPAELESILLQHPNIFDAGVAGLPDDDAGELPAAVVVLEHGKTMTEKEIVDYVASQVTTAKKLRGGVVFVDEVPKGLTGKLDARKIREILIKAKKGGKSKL
#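 Purified P. pyralis luciferase (10nM final) with 10uM D-luciferin and 10uM ATP (Km levels) in 50mM Tris acetate pH 7.5, 10mM Mg acetate, 0.01% Tween-20, 0.05% BSA; qHTS 6-point titration, ~60 µM downward; luminescence read.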
# KinaseGlo FLuc = Counterscreen for Luciferase (Kinase-Glo TM) Inhibition. Luciferin 4-monooxygenase (Photuris pensylvanica), Q27757. Kinase-Glo luciferase, ATP luminescence, 8 min. Potency, µM (highest dose often 38.3 µM), actives largely listed as inhibitors. hit rate 0.28% among 200,000; further: nearly all actives have a fitted effect of over 60% in size
#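 Compound is pinned into ATP-containing buffer (10 uM ATP, imidazole pH 7.2, 7 mM MgCl2). Kinase-Glo luciferase reagent is then added. Light output is recorded following an 8-min room-temperature incubation.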
# ELG1 genotox = qHTS screen for small molecules that induce genotoxicity in human embryonic kidney (HEK293T) cells expressing luciferase-tagged ELG1 | HEK293T ELG1-luciferase reporter, luminescence, 16 h | Potency, µM (doses to about 46 µM), usual class: activators | hit rate 1.3% among 330,000 | AID 504466, 2011; further: nearly all actives have a fitted effect of over 60% in size
#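 16 hr compound incubation (37 °C, 5% CO2) of HEK293T cells carrying luciferase-tagged ELG1; luciferase then measured by ONE-Glo luminescence after 30 min at RT.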
# SMN2 splice up = qHTS Assay for Enhancers of SMN2 Splice Variant Expression. hit rate 2.8% among 210,000. Potency, µM (top dose mostly 46.1 µM), actives largely listed as activators. HEK293 SMN2-luciferase splicing reporter, luminescence, 30-36 h; further: nearly all actives have a fitted effect of over 55% in size
#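 HEK293 cells carry an SMN2 minigene-luciferase reporter in which exon 7 inclusion puts luciferase in frame. Cells were seeded at 2000 cells/well, attached for 10-12 hours, then exposed to compounds for 30-36 hours at 37C before ONE-Glo luminescence.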
# Numbers stand for hits; 0 = inactive; ? = inconclusive; - = not tested or not shown; [ ] = remark or other dose. Most compounds without a hit are left out; they make up all but 7.3% or so of the library. The call rests on the fitted dose curve; in most records, active means well fitted curve in the direction sought with a large enough effect; inconclusive means small, poorly fitted or top-dose-only effect, or another doubt; inactive means no such curve, though single readings can be large; an effect the other way counts as inactive or inconclusive.
SMILES,NPC1 promoter act,Rab9 promoter act,FLuc counter,KinaseGlo FLuc,ELG1 genotox,SMN2 splice up
CCN(CC)c1ccc(-n2cc3c(=O)n(C)c(=O)n(C)c3c2)cc1,0,0,?,0,0,0
CC1(C)CC(=O)C(N=Nc2cc(Cl)c(Cl)c(Cl)c2)=C(O)C1,0,0,?,0,?,0
COc1ccc(C(=O)Nc2cc3c4c(c2)C(C)C(=O)N4CCC3)cc1OC (stereo unspecified),0,0,0,-,?,-
CN(C)CCn1c(=N)n(CC(O)c2ccc(Cl)c(Cl)c2)c2ccccc21 (stereo unspecified),0,0,0,0,0,0
COc1ccc(/C(C)=N/N=C(N)N)c(O)c1,0,0,0,-,0,-
O=c1c(-c2ccc(O)cc2)coc2cc(OC3OC(CO)C(O)C(O)C3O)cc(O)c12 (stereo unspecified),?,?,24µM,0,15µM,?
CC1CCCCC1Nc1ncnc2sccc12 (stereo unspecified),0,0,0,-,0,-
Cc1cccc(NC(=O)c2cccnc2)c1C,0,0,0,-,0,-
Cc1ccc(NC(=O)N/C=C/c2ccco2)c(C)c1,0,0,?,0,0,0
O=C(O)c1cccc(NC(=O)c2cccc(S(=O)(=O)Nc3cccc([N+](=O)[O-])c3)c2)c1,0,0,?,-,0,-
Cc1cccc(OCC(O)CN2C(C)(C)CC(O)CC2(C)C)c1 (stereo unspecified),-,-,0,0,-,0
O=C(c1cc(-c2ccccc2Cl)on1)N1CCCC1,?,?,1.2µM,-,?,-
COc1ccc(C(=O)Nc2nnc(Cc3ccc(OC)c(OC)c3)s2)c(OC)c1,0,0,27µM,-,0,-
CN(CC(=O)Nc1ccccc1Br)C(=O)c1cccnc1Nc1cccc(C(F)(F)F)c1,0,0,0,-,0,-
CN(CC(=O)Nc1ccc(Cl)c(C(F)(F)F)c1)C(=O)C1(c2ccccc2)CC1,0,0,0,-,0,-
CCS(=O)(=O)NC(C)C(c1cccs1)N1CCN(c2ccc(F)cc2)CC1 (stereo unspecified),0,0,0,0,0,0
CCc1ccc(OCC(=O)NC(NC(=S)Nc2ccc(Cl)cc2)C(Cl)(Cl)Cl)cc1 (stereo unspecified),0,0,0,0,0,0
O=C(O)COc1ccc(/C=C/c2ccc3cccc([N+](=O)[O-])c3n2)cc1,0,0,2.69µM,0,0,0
Cc1c(CC(=O)NCC(=O)O)c(=O)oc2cc3oc4c(c3cc12)CCCC4,0,0[1.84 µM],15.1µM,-,0,-
Cc1cccc(NC(=O)CN(C)S(=O)(=O)c2ccc(Cl)cc2)n1,0,0,0,0,0,0
Cc1cc(SCC(=O)c2ccc(Cl)cc2)nc(=O)[nH]1,1.3µM,1.6µM,4.8µM,-,?,-
CC(C)Oc1ccc(C(=O)Nc2ccc(C(F)(F)F)n(C)c2=O)cc1,0,0,19µM,0,0,0
CC(=O)c1c(C)[nH]c(C(=O)Nc2ccc(Cl)cc2F)c1C,1.8µM,2.8µM,9.5µM,-,?,-
CCc1ccc(NC(=O)C(=O)NCCc2sc3nc(-c4ccc(OC)cc4)nn3c2C)cc1,-,-,0,-,-,-
Cc1ccc(-c2cc(C(=O)OCC(=O)N(C)C3CCS(=O)(=O)C3)c3ccccc3n2)c(C)c1 (stereo unspecified),0,0,0,0,0,0
SMILES,NPC1 promoter act,Rab9 promoter act,FLuc counter,KinaseGlo FLuc,ELG1 genotox,SMN2 splice up
CN(C)c1ncnc2c1ncn2C1OC(CO)C(O)C1O (stereo unspecified),0,0,0,0,0,5.62µM
CCOC(=O)c1c(N)sc(C(N)=O)c1C,0,0,0,0,0,0
Cc1ccccc1OCc1nc2c3cnn(C)c3ncn2n1,4µM,2.8µM,?,0,5.8µM,?
COc1ccc(/C=N/NC(=O)c2nc(-c3ccccc3)cc(-c3ccccc3)n2)cc1O,0,0,1.5µM,0,0,0
S=C(c1ccc(-c2ccc(Br)cc2)o1)N1CCCCC1,0,0,?,0,0,-
Cc1cc(NC(=O)CSc2ccc(-c3ccc4c(c3)OCO4)nn2)no1,0,0,12µM,0,?,0
O=C(OCC(=O)N1CCc2ccccc21)c1c2c(nc3ccccc13)CCCCC2,0,0,4.3µM,0,0,0

# Screening results as filed in PubChem.
